Compound activity (PubChem BioAssay)
Sampled rows, rich in hits. Any-hit rate of the full collection: about 7.9%.
MCF10A rerep – inducers of DNA re-replication in MCF 10A breast cells; MCF 10A DNA re-replication, Hoechst nuclear intensity, 48 h; Potency, µM (series often up to 46.1 µM), without a hit: top-dose activity, positive = re-replication, hits mostly activators; actives 2.9% (n = 350,000); also: % of control where 0% means no effect; nearly all actives have a fitted effect of over 50% in size
HT1080 IDH1KD tx – toxicity to HT-1080 IDH1 knockdown cells (counter line) | HT-1080 IDH1 knockdown viability, ATP luminescence, 48 h | Potency, µM (doses to about 46.1 µM), for inactives: top-dose activity, negative = toxicity, hits mostly cytotoxic | actives 2% (n = 360,000) | AID 686971;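 also: 0% = DMSO wells and -100% = cell-free medium wells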
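HT-1080-IDH1KD cells (IDH1 knocked down), 750/well in RPMI with 5% FBS, treated with compound 48 h at 37 degrees C. Viability by CellTiter-Glo luminescence, normalised to DMSO and no-cell wells; concentration-response curves classed.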
SW480 rerep – induces DNA re-replication in SW480 colon adenocarcinoma cells; SW480 DNA re-replication, Hoechst DNA content imaging, 48 h; Potency, µM (series often up to 46.1 µM), without a hit: top-dose re-replication activation, usual class: activators; actives 1.8% (n = 340,000); also: % of control where 0% means no effect; nearly all actives have a fitted effect of over 55% in size
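SW480 cells exposed to compounds for 48 hr at 37 C, 5% CO2, then Hoechst-stained 40 min. Nuclear DNA content imaged by fluorescence scanning (405 nm excitation, 500-530 nm emission); re-replication scored as increased high-intensity nuclei.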
KB-V1 MDR tox – KB-V1 MDR subline cytotoxicity | KB-V1 MDR cells viability, CellTiter-Glo, 72 h | Potency, µM (doses to about 46.1 µM), usual class: cytotoxic | actives 3.4% (n = 400,000); also: % is scaled to controls: 0 for no effect and ±100 for the full control effect; nearly all actives have a fitted effect of over 60% in size
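Compound-treated KB-V1 multidrug-resistant cells, 72 h, 37 degrees C; viability by CellTiter-Glo. Fitted qHTS curves give the values.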
KB-3-1 cytotox – KB-3-1 parental cell cytotoxicity; Potency, µM (titrated, usually from 46.1 µM), most hits filed as cytotoxic; KB-3-1 viability, CellTiter-Glo ATP luminescence, 72 h; actives 1.4% (n = 400,000); also: % is scaled to controls: 0 for no effect and ±100 for the full control effect; nearly all actives have a fitted effect of over 60% in size
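Screening of KB-3-1 cells (DMEM, 10% FBS, phenol-red free) ran from lowest to highest compound concentration; after 72 h at 37 °C viability was read luminescently and curves fitted.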
HT1080NT lethal – kills 2HG-producing HT-1080-NT fibrosarcoma cells. HT-1080-NT fibrosarcoma viability, CellTiter-Glo ATP luminescence, 48 h. Potency, µM (doses to about 46.1 µM), inactives show at the top dose activity, negative = less viability, hits mostly cytotoxic. actives 1.6% (n = 360,000);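 also: NT is the 2HG producing partner of a matched IDH1 knockdown line; 0% = DMSO-treated cells and -100% = media-only wells without cells; nearly all actives have a fitted effect of over 55% in size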
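Fibrosarcoma NT cells, 750 per well in 5% FBS RPMI, were exposed to compound for 48 hours. Viability: CellTiter-Glo luminescence.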
* = called active by the depositor; i = inactive; ? = inconclusive; . = no result given; ! = a repeat was not active; [ ] = remark or other dose. Calls follow the shape of the dose curve; as a rule, active = well fitted curve in the direction sought with a large enough effect; inconclusive = small, poorly fitted or top-dose-only effect, or another doubt; inactive = no such curve, though single readings can be large; an effect the other way counts as inactive or inconclusive. Potency is read from the fitted curve at half-maximal effect.

SMILES	MCF10A rerep	HT1080 IDH1KD tx	SW480 rerep	KB-V1 MDR tox	KB-3-1 cytotox	HT1080NT lethal
COc1ccc(-c2noc(CNS(=O)(=O)c3ccc(NC(C)=O)cc3)n2)cc1	14.3%	-2.0%	-3.7%	i	i	-0.7%
CCOc1ccc(-c2nnc3sc(COc4ccc(Cl)cc4)nn23)cc1	14.1%	12.8%	0.5%	i	i	16.9%
CC(=O)NC(c1ccc(C(C)C)cc1)c1ccc2cccnc2c1O (stereo not given)	?	?	0.82µM*	?	0.651µM*	?
CCOc1ccc(C(=O)N/N=C/c2cc([N+](=O)[O-])cs2)cc1	5.4%	-2.1%	3.7%	i	i	-4.2%
Cc1ccc(C(=O)N2CC(=O)Nc3ccc(Br)cc3C2c2ccc(F)cc2)cc1C (stereo not given)	.	.	.	?	i	.
Cn1nc(C(F)(F)F)c(C(=O)Nc2ccc(F)cc2F)c1Oc1cccc(Cl)c1	-10.7%	-28.9%	0.1%	?	i	-4.6%
COc1ccccc1N1CCN(C(=O)c2sc3nc(C)nc(N4CCN(c5ccccn5)CC4)c3c2C)CC1	?	?	13.1%	?	?	?
CC(C(=O)Nc1ccc2c(c1)OCO2)N(C)CC(=O)Nc1ccccc1Cl (stereo not given)	-4.6%	5.5%	-57.7%	i	i	-5.4%[9.24 µM]
CC1CCN(S(=O)(=O)c2ccc3ncn(CC(=O)Nc4ccccc4C(F)(F)F)c(=O)c3c2)CC1	.	.	.	i	i	.
CNc1nc(N2CCc3ccccc32)ncc1F	-2.2%	-8.1%	-0.9%	1.64µM*	?	10.3%
CC(OC(=O)C1=Cc2ccccc2OC1)C(=O)NC1CCCC1 (stereo not given)	-5.1%	0.5%	14.8%	i	i	-4.6%
CC(/C=C/c1ccccc1F)=N\NC(=O)c1ccccc1	12.2%	?	-0.2%	?	?	-23.2%
COCCNCCCOc1ccc(C(C)(C)c2ccccc2)cc1	20.6µM*	3.7%	2.0%	?	i	-1.4%
CC1CCCN(C(=O)Cn2c(=O)n(CC3CCC(C(=O)NC(C)C)CC3)c(=O)c3sccc32)C1 (stereo not given)	.	.	.	i	i	.
Cn1ncc2c(=S)[nH]c(=S)[nH]c21	.	25.4%	.	i	i	20.0%
Cc1ccc(-n2ncc3c(SCc4cccnc4)ncnc32)c(C)c1	10.7%	?	2.3%	5.8µM*	i	?
C(=C\c1ccccc1)/CN1CCN(c2ncnc3c2oc2ccccc23)CC1	78.7%	?	19.4%	3.66µM*	?	?
COc1ccc(-c2nc3ccc(C(=O)NCc4ccccc4)cc3nc2-c2ccc(OC)cc2)cc1	.	.	.	i	i	.
Cc1nc(-c2ccc(NC(=O)C(C)(C)C)cc2)c(-c2ccccc2)o1	0.4%	5.1%	-6.5%	i	i	3.2%
O=C(CSc1ncnc2c1oc1ccccc12)NCC1CCCO1 (stereo not given)	-3.0%	1.3%	-9.7%	i	i	4.2%
COc1ccc(NC(=O)C(C)(C)Oc2ccc(Cl)cc2)cn1	1.1%	4.7%	-2.1%	14.6µM*	i	9.1%
CCOC(=O)[C@]12CCCC=C1N(Cc1ccc(Cl)cc1Cl)C(=O)[C@H](CC(=O)N1CCOCC1)C2	.	1.8%	.	?	i	-3.0%
Cc1cc(C(O)c2ncc(-c3cccc4ccccc34)[nH]2)ccc1F (stereo not given)	.	-14.2%	.	i	i	?
NC(=O)C(F)(F)C12OC3C4C5CC(C6C5C3C61)C42 (stereo not given)	20.6µM*	1.9%	?	i	i	1.7%
CC(=O)c1cccc(NC(=O)C(C)OC(=O)c2ccc(S(C)(=O)=O)c([N+](=O)[O-])c2)c1 (stereo not given)	.	.	.	i	?	.
SMILES	MCF10A rerep	HT1080 IDH1KD tx	SW480 rerep	KB-V1 MDR tox	KB-3-1 cytotox	HT1080NT lethal
COc1ccccc1N1CCN(S(=O)(=O)c2ccc3nc(-c4ccccc4)[nH]c3c2)CC1	25.9µM*!	-5.9%	-4.2%	?	i	-5.8%
CCCCCCN1C=CC(=C/C=C(\C#N)C(=O)OCC)C=C1	6.4%	3.3%	-3.1%	8.2µM*	i	-7.6%
Cc1cc(-c2nn(-c3ccccc3F)cc2CN2CCN(c3ccncc3)CC2)c(C)s1	?	?	?	i	i	20.6µM*
Cc1ccccc1NC(=O)Cc1nc(COC(=O)c2ncc(Cl)c(Cl)c2Cl)cs1	?	-1.3%	6.51µM*	i	i	-22.8%
CC(NC(=O)CCSCCC(=O)NC(C)c1ccccc1)c1ccccc1 (stereo not given)	15.2%	?	-1.6%	16.4µM*	i	7.2%
COc1ccc(NC(=O)Cc2ccc(-c3ccccc3)cc2)cn1	?	23.1µM*	?	13µM*	?	9.2µM*
O=c1[nH]c2ccc(Cl)cc2c(-c2ccccc2)c1N1CCN(CCO)CC1	23.9%	?	4.6%	i	i	11.2µM*
CCOc1ccc(NC(=O)Cn2cc(C(=O)c3ccc(OC)cc3)c(=O)c3cc4c(cc32)OCO4)cc1	.	.	.	?	i	.
CC(=O)Nc1ccc(N/C=C/C(=O)c2ccc(C)o2)cc1	23.1µM*	-18.3%	-0.2%	i	i	-15.2%
c1ccc(-c2nc(NCC3CCCO3)c3oc4ccccc4c3n2)cc1 (stereo not given)	?	-4.0%	-3.6%	3.66µM*	i	-14.8%
COc1cc(C(=O)Oc2ccccc2/C=N/NC(=O)c2ccc(Cl)cc2)cc(OC)c1OC	?	?	?	?	5.17µM*	?
Cc1ccc(S(=O)(=O)Nc2ccccc2CNc2ncc(Br)cc2Br)cc1	-2.7%	-9.0%	?	2.91µM*	?	-13.2%
CC(C)N=C(NS(=O)(=O)c1ccccc1)C(Cl)(Cl)Cl	5.8µM*	7.31µM*	5.8µM*	23.1µM*	5.8µM*	7.31µM*
Cc1c(Cl)ccc2c(C(O)CBr)cc(-c3ccccc3)nc12 (stereo not given)	20.6µM*	?	?	i	i	?
CC1=Nc2cc(C(=O)O)ccc2Sc2ccc(C)cc21	-1.7%	0.0%	1.9%	i	i	-1.1%
CC(C)c1ccc(CNc2n[nH]c(-c3ccco3)n2)cc1	.	.	.	i	i	.
CC(=O)c1ccc(N2CCN(C(=S)Nc3cc(C)ccn3)CC2)cc1	.	.	.	i	?	.
